In all, about 360,000 compounds went through this assay and about 1,800 (0.5%) were called active. Shown is part of a subset that was picked to be rich in actives. Unmarked numbers belong to inactive results.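 Rule for the calls: active = interference check ratio from 0.5 to 1.5 plus GFP to RFP signal ratio inhibition reaching or exceeding a fixed threshold (cut at about 30% in these data, passing the limit was not always enough); inactive = the rest.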

A short description of the assay: suppressors of acrylamide-induced Pgst-4::GFP reporter in worms, primary screen, SKN-1 inhibitor project, whole organism, uHTS, GFP/RFP fluorescence ratio, strain VP596 (AID 624304). The note with it: C. elegans VP596 Pgst-4::GFP/RFP ratio, 24 h, at 21.8 µM, active compounds read high.
As to `Nc1nonc1-c1noc(-c2ccc(Br)o2)n1`, the inhibition was 34.9%.

Take `C=C(C)c1cccc(C(C)(C)NC(=O)NCCN(CC)CC)c1`: the inhibition is -10.6%.

`CN1OC[C@@H]2CN(C(=O)c3ccc(-c4ccccc4)cc3)[C@H](c3ccc(-c4cccc(F)c4)cc3)C[C@@H]21`: the inhibition is -1.35%.

As for `C=CCC1(C#N)C(=S)NC(C)=C(C(=O)OCC)C1c1ccccc1` (stereo unspecified), the inhibition is 20.2%.

Regarding `COc1ccnc2c1c(=O)n(Cc1cccc(F)c1)c(=O)n2C`, the inhibition was 13.9%.

On to `C=CCNc1nc(Nc2ccc(Cl)cc2)nc(OC)n1`, for which the inhibition is 13.7%.

For the molecule `COc1ccccc1NC(=O)CCN1CCN(c2ccc(Cl)cc2)CC1`, the inhibition is 8.41%.

Consider `COc1cccc(C2SCC(=O)N2c2cccc(C)c2)c1OC` (stereo unspecified), for which the inhibition is 2.8%.

In the case of `CC/C(=N/Nc1ccccc1)c1cnnc(SC)n1`, the inhibition was 10.2%.

On to `O=Cc1c(NCCCN2CCCC2=O)c2ccccc2[nH]c1=O`, for which the inhibition is 19.6%.

Consider `COc1cc(C(=O)Nc2nccs2)cc(OC)c1OC`, for which the inhibition is 41.9% (active).

Turning to `Cc1cccc2cc(C#N)c(N3CCCC3)nc12`, the inhibition was 32.6% (active).

Consider `O=C(NC(c1ccc(Cl)cc1)c1cnccn1)C1CCN(Cc2ccc(Cl)cc2)CC1` (stereo unspecified), for which the inhibition was -1.18%.

Take `Cn1cc(S(=O)(=O)N2CCN(c3ccc(F)cc3)CC2)c(=O)n(C)c1=O`: the inhibition was 1.81%.

Consider `CCOC(=O)C1=C(C)Nc2sc(C(=O)c3ccc(Br)cc3)c(N)c2C1c1ccc(C(=O)OC)cc1` (stereo unspecified), for which the inhibition was 37.2% (active).

`CC(C)Sc1nc(N)nc2c1ncn2C1OC(CO)C(O)C1O` (stereo unspecified): the inhibition is 8.48%.

Regarding `Cc1ccc(-c2nc3ccc(Br)cn3c2Cc2ccccc2C(F)(F)F)cc1`, the inhibition was 35.2% (active).

For the molecule `CC(=O)Nc1cccc(OCC(=O)/C=C2\N(C)c3ccccc3C2(C)C)c1`, the inhibition was 45.5% (active).

`O=C(Nc1nn(Cc2ccccc2F)cc1Br)c1cccs1`: the inhibition is 6.46%.

On to `CCN1CCN(c2sc(S(C)(=O)=O)nc2S(=O)(=O)c2ccc(Cl)cc2)CC1`, for which the inhibition is -10.1%.

On to `COc1cccc(CNC(=O)COc2cc(O)c3c(c2)OC(C)(C)CC3=O)c1`, for which the inhibition is 8.05%.

Consider `N#CC(=C1CCCC1)c1nc(-c2ccc(Cl)cc2)cs1`, for which the inhibition is -17.2%.

On to `CCN(CC)c1ccc2oc(=O)c(C)nc2c1`, for which the inhibition is 40.8% (active).

On to `Oc1cccc2cc(-c3ccncc3)cnc12`, for which the inhibition is -1.84%.

Take `O=C(NCCCN1CCOCC1)C1CCCN(S(=O)(=O)N2CCCCC2)C1` (stereo unspecified): the inhibition is 6.87%.

Regarding `CCCCCCCC(=O)OC(CN1CCCCCC1)CN1CCCC1=O` (stereo unspecified), the inhibition was 0.0276%.

Turning to `Nc1cc(C(F)(F)F)ccc1N1CCOCC1`, the inhibition is 2.47%.

On to `C/C(N)=C(/C#N)C(=O)COC(=O)c1cc(-c2ccc(C)cc2)nc2ccccc12`, for which the inhibition is -3.83%.

In the case of `O=S(=O)(Cc1cc(Cl)nc(-c2cccnc2)n1)c1ccccc1`, the inhibition was -15.6%.

As for `COc1ccccc1-c1nnc(-c2ccc(F)cc2)o1`, the inhibition is 45% (active).

As to `Fc1ccc(COc2cccc(-c3n[nH]c(=S)o3)c2)cc1`, the inhibition is -1.11%.

For the molecule `CCc1ccc2c(c1)C1(NN=C(c3ccccc3)S1)C(=O)N2` (stereo unspecified), the inhibition is 4.61%.

`CC(=O)N(CN1C(=O)C2CC=CCC2C1=O)c1cccc(Cl)c1` (stereo unspecified): the inhibition was 36.1% (active).

For `CC(Oc1ccc(Cl)cc1)C(=O)Nc1ncccn1` (stereo unspecified), the inhibition was 11.8%.

`CCOC(=O)C1CCN(C(=O)C2CCN(S(=O)(=O)CC)CC2)CC1`: the inhibition is 6.26%.

Regarding `CN(Cc1ccccc1)C(=O)COC(=O)c1ccccc1Nc1ccccc1`, the inhibition is -4.32%.

On to `Cc1c(C(=O)NCCN2C(=O)S/C(=C\c3cccs3)C2=O)cccc1[N+](=O)[O-]`, for which the inhibition is 9.81%.

`NC(=O)C1CCN(C2OC(=O)c3ccccc32)CC1` (stereo unspecified): the inhibition was -35.9%.

As for `CCc1c(SCCC(=O)O)nc2ccccc2c1C`, the inhibition is -7.29%.

As for `Fc1ccc(N2N=C(c3cccs3)CC2c2ccco2)c(F)c1` (stereo unspecified), the inhibition is 12.6%.

`O=C(N/N=C\c1cccc(Br)c1)c1ccccc1-n1cccc1`: the inhibition is 49.3% (active).

Turning to `COc1ncnc2c1N=C1CC(C)(C)CC(N)=C1S2`, the inhibition is 46.6% (active).

For `Cc1cc(C)cc(NC(=O)C2CCCN(S(=O)(=O)c3ccc4[nH]c(=O)ccc4c3)C2)c1` (stereo unspecified), the inhibition is 11.9%.

Consider `CC(=O)Nc1cnc(-c2ccc(O)cc2C)cn1`, for which the inhibition was -1.38%.

Turning to `Fc1cccc2ncnc(OCc3ccccc3)c12`, the inhibition is 3.79%.

Turning to `Cc1onc(-c2ccccc2Cl)c1C(=O)NCCn1ccc2ccccc21`, the inhibition is 39.7% (active).

As for `COc1ccccc1N(C)S(=O)(=O)c1ccc(Cl)c(C(=O)Nc2ccncc2)c1`, the inhibition was 23.4%.

Turning to `CC(C)(CNCC(O)c1ccccc1)N1CCOCC1` (stereo unspecified), the inhibition is -7.82%.

As for `CCOC(=O)C1CN(S(=O)(=O)c2ccc(F)cc2)C1`, the inhibition was -3.48%.

Regarding `Cc1cccc(NS(=O)(=O)c2ccc(C(=O)NCC(C)(C)N3CCOCC3)cc2)c1C`, the inhibition was -5.62%.

For the molecule `CCOc1ccc(C(CC(=O)O)NC(=O)COc2ccccc2)cc1` (stereo unspecified), the inhibition is 0.0857%.

In the case of `CC/C(=C\c1ccc(Cl)cc1)c1ccncc1`, the inhibition was 57.3% (active).

With `CSCCNCc1cn(-c2ccc(F)cc2F)nc1-c1ccccc1C`, the inhibition was -14.2%.

`CC(=O)Oc1ccc(C(=O)Nc2nccs2)cc1`: the inhibition is 3.06%.

In the case of `CCCCNC(=O)CSc1nc2ccc(NC(=O)CSc3nnc(COc4ccccc4C)n3C)cc2s1`, the inhibition was 39.2% (active).

For the molecule `COc1cc2[nH]c(=S)n(CCN3CCCCC3C)c(=O)c2cc1OC` (stereo unspecified), the inhibition was 56.1% (active).

As for `Fc1cccc(CSc2nnc3ccc(-c4ccncc4)nn23)c1`, the inhibition was -27.4%.

On to `CN1CCN(C(=O)c2ccc(NC(=O)c3ccc(Br)o3)cc2)CC1`, for which the inhibition is -9.6%.

`COC[C@@H]1NS(=O)(=O)c2ccc(Br)cc2O[C@H]1c1ccccc1`: the inhibition was 14.6%.

Regarding `Clc1ccc(COn2c(-c3ccc(Cl)cc3Cl)nc3ncccc32)cc1`, the inhibition is 28.6%.

For the molecule `c1ccc(Nc2nc(-c3ccncc3)cs2)nc1`, the inhibition was 38.3% (active).

On to `CC(C)C(=O)Nc1c(C(=O)c2ccc(F)cc2)oc2ccccc12`, for which the inhibition is 19.7%.

For the molecule `O=C(NC1CCCCCCC1)c1cccs1`, the inhibition is 22.3%.

As to `Cc1ccoc1C(=O)Nc1cccc(Oc2ccccc2)c1`, the inhibition was -23.9%.

`COc1cccc(CNc2nc(NCc3cccs3)nc3ccsc23)c1`: the inhibition is 6.96%.

Consider `O=C(CCS(=O)(=O)c1cccc2nsnc12)N1CCN(c2ccccc2F)CC1`, for which the inhibition was 47.3% (active).

Regarding `CCc1ccc(C(=O)NC(=S)Nc2ccccc2N2CCOCC2)cc1`, the inhibition was 11%.

For `O=C(C1CCN(S(=O)(=O)c2cnc[nH]2)CC1)N1CCN(Cc2ccc3c(c2)OCO3)CC1`, the inhibition is 17.4%.

As to `CCCn1c(N)c(C(=O)CSc2nnc3n2CCCCC3)c(=O)[nH]c1=O`, the inhibition was 9.24%.

As for `Cc1cc(N)n(-c2ccc(S(=O)(=O)N3CCCC3)cc2[N+](=O)[O-])n1`, the inhibition was -11.2%.

For `COc1ccccc1Cn1c(C)nnc1-c1cnn(C)c1N`, the inhibition was 10.4%.

Consider `Cc1ccc(C(NC(=O)C2CCN(CCOc3ccc(Cl)cc3Cl)CC2)c2ccccn2)cc1` (stereo unspecified), for which the inhibition was -6.91%.

With `N#CC1=C(N)Oc2c(sc3ccccc23)C1c1ccco1` (stereo unspecified), the inhibition is 35% (active).

As for `CSc1ccc(CNC(=O)c2ccc(NC(=O)C3=CSCCO3)cc2)cc1`, the inhibition is 22.9%.

`CC[n+]1c(C)n(-c2ccccc2)c2ccc(NC(C)=O)cc21`: the inhibition was -12.4%.

Consider `O=C(O)CCCN1C(=O)C2C3c4ccccc4C(c4ccccc43)[C@@H]2C1=O` (stereo partly specified), for which the inhibition is -5.65%.

Regarding `C=CCNC(=S)N1CCN(CCN=Cc2c(C)[nH]n(-c3ccc([N+](=O)[O-])cc3)c2=O)CC1`, the inhibition was -5.99%.

For the molecule `N#Cc1ccc(OCC(=O)Nc2nc(-c3ccccn3)cs2)cc1`, the inhibition is 0.752%.

On to `CC(Cc1cccs1)N(Cc1ccc(Cl)cc1)C(=O)c1ccncc1` (stereo unspecified), for which the inhibition was 8.76%.

In the case of `CCC(=O)Nc1ccc(S(=O)(=O)Nc2c(NC)c3ccccc3oc2=O)cc1`, the inhibition was 9.74%.

Take `O=[N+]([O-])c1cc([N+](=O)[O-])c(Oc2cc(F)cc(F)c2F)cc1NN1CCCCC1`: the inhibition is 15.8%.

In the case of `Cn1nc(C(C)(C)C)c([N+](=O)[O-])c1C(N)=O`, the inhibition is 11.7%.

As for `Cc1cc(C(=O)COc2ccccc2[N+](=O)[O-])c(C)n1-c1cccc(S(=O)(=O)N2CCOCC2)c1`, the inhibition is 7.44%.

As for `O=S(=O)(NC1CC2CCC1C2)c1ccc(Cl)cc1` (stereo unspecified), the inhibition was 8.97%.

As for `CCOC(=O)C1=C(C)NC2=C(C(=O)CC(C)(C)C2)C1c1ccsc1` (stereo unspecified), the inhibition was 1.51%.

`CCCCN1C[C@H](c2ccc(Br)cc2)[C@@H](CC(=O)Nc2ccc(Br)cc2)C1=O`: the inhibition is 46.8% (active).

`O=C(NC(=S)Nc1ccc(Cl)c(C(=O)O)c1)c1cncc(Br)c1`: the inhibition was -0.232%.

In the case of `Fc1c(F)c(C(F)(F)F)c(F)c(F)c1N1CCN(c2ccc3nnc(C(F)(F)F)n3n2)CC1`, the inhibition was -6.81%.

Regarding `Clc1ccc(Cc2nnc(-c3cccs3)o2)cc1`, the inhibition was -1.16%.

Take `N#Cc1c(C(F)(F)F)cc(-c2ccccc2)nc1SCC(=O)N1CCOCC1`: the inhibition is 2.8%.

`Cc1ccc(-c2ccnc3nc(Sc4ncc(C(F)(F)F)cc4Cl)nn23)cc1`: the inhibition was 41.4% (active).

As usually defined, the inhibition is the change of the read-out against control, counted positive when it falls.

The record behind these values is PubChem BioAssay AID624304 (Sanford-Burnham Center for Chemical Genomics, 2012).
